# Source: PubChem
# Sampled rows, rich in hits. Any-hit rate of the full collection: about 4.6%.
# DAX1 inh-1 – DAX1 (NR0B1) inhibitors on StAR promoter, primary screen, cell-based, luminescence, SF-1 (NR5A1), full-length DAX-1. HEK293T StAR-luciferase reporter, SF-1/DAX-1 repression relief. inhibition, % at 6.8 µM. actives 1.1% (n = 370,000);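 active = inhibition above the mean over all tested compounds plus 3 SD, cut at about 3.6% in these data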;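 note: 0% = DAX-1 cells with DMSO and 100% = cells lacking DAX-1 with DMSO; higher inhibition means more luminescence from relief of DAX-1 repression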
# ssDAF12 agonist – S. stercoralis DAF-12 nuclear receptor activators, primary screen, cell-based, luminescence, HEK293, GRIP1 co-expression, lit1-tk-luc. AID 652126, 2013. actives 1% (n = 370,000). Nuclear hormone receptor DAF-12 (Strongyloides stercoralis). HEK293 ssDAF-12/GRIP1 lit1-tk-luc reporter; % of 3 µM dafachronic acid response. activation, % at 6.8 µM;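 active = activation above the mean over all tested compounds plus 3 SD, cut at about 0.9% in these data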;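 note: 0% = DMSO-only wells and 100% = 3 µM delta7-dafachronic acid wells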
# Wee1 degr inh – Wee1 degradation inhibitors, primary screen, cell-based, HeLa, Wee1K328M-luciferase, luminescence; Wee1-like protein kinase (Homo sapiens), P30291; HeLa Luc-Wee1K328M stability; 100% = proteasome inhibitor MG132 effect; reporter increase, % at 5 µM; actives 1.2% (n = 220,000); AID 1321, 2008;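 active = activation above the mean of all tested compounds plus 3 SD, set per screening run, cut at about 8.8% in these data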;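 note: cells exposed to compound for 20 h before luminescence read; 0% = DMSO alone and 100% = MG132 at 30 µM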
# Target sequence (P30291 whole entry K328M): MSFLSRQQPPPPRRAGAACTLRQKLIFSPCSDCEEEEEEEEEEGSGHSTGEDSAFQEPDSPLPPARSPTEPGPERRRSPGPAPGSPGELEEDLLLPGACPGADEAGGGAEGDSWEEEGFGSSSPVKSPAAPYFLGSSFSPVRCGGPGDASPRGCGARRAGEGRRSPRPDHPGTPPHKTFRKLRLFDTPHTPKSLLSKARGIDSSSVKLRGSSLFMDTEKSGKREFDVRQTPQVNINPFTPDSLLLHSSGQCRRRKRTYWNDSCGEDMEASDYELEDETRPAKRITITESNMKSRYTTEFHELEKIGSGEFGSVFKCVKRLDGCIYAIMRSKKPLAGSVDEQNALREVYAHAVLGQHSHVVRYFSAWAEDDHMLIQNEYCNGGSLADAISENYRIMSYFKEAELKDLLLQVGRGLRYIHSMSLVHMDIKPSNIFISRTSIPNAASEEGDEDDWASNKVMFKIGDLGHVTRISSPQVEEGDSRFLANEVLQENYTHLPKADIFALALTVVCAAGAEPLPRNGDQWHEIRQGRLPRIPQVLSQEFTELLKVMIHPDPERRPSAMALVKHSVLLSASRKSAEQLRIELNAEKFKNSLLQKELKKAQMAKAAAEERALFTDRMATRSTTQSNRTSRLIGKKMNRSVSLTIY
# hgDAF12 agonist – H. glycines DAF-12 receptor agonists, primary screen, cell-based, luminescence, HEK293, GAL4 fusion, UAS-luciferase; activation, % at 6.8 µM; Nuclear hormone receptor DAF-12 (Heterodera glycines), GAL4 fusion; actives 1.8% (n = 370,000); HEK293 GAL4-hgDAF12 UAS-luciferase reporter, agonist luminescence; normalized to butyrate control;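 active = activation above a cutoff set at the mean of all screened compounds plus 3 SD, cut at about 10% in these data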;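 note: 0% = DMSO wells and 100% = sodium butyrate wells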
# DAX1 inh-2 – DAX1 (NR0B1) inhibitors, primary screen, cell-based, HEK293, Gal4-DAX1, luciferase luminescence; HEK293 Gal4-DAX1 luciferase reporter; Nuclear receptor subfamily 0 group B member 1 (Homo sapiens), P51843; inhibition, % at 6.75 µM; AID 504766, 2011; actives 0.99% (n = 340,000);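 active = inhibition above the mean over all tested compounds plus 3 SD, cut at about 4.2% in these data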;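 note: 0% = DAX1-transfected cells with DMSO and 100% = empty-vector control cells with DMSO; inhibition shows as a rise in luminescence from relieved DAX1 repression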
# hcDAF-12 act – H. contortus DAF-12 nuclear receptor activators, primary screen, cell-based, luminescence, HEK293, lit1-tk-luc reporter | HEK293 hcDAF-12 lit1-tk-luc reporter; 0% DMSO, 100% Δ7-dafachronic acid | activation, % at 6.8 µM | actives 1.4% (n = 370,000) | AID 652067, 2013;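 active = activation above the mean of all tested compounds plus 3 SD, cut at about 5.5% in these data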;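 note: 100% = response to 3 µM Δ7-dafachronic acid high control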
# Numbers without * were called inactive; x = not tested or not shown.
SMILES,DAX1 inh-1,ssDAF12 agonist,Wee1 degr inh,hgDAF12 agonist,DAX1 inh-2,hcDAF-12 act
CSc1nc2ccc(S(=O)(=O)N3CCOCC3)cc2s1,0,-1,-1,0,1,5.8*
O=C(O)CCCCn1c(SCc2ccccc2Cl)nc2ccsc2c1=O,0,-1,3,0,4.7*,-1
CCCCn1c(=O)c(CCC(=O)OCC(=O)Nc2cc(Cl)ccc2OC)nc2ccccc21,0,-1,3,1,0,1
COc1c2c(cc3oc(=O)ccc13)OC(C)(C)C=C2,1,-1,x,10,4,4
COc1cccc(C(=O)NCCS(=O)(=O)NCCc2ccccc2)c1,4.0*,0,x,8,1,3
CN1CCN(c2ccc(Cl)cc2NC(=O)/C=C/c2ccc(F)cc2)CC1,0,-2,-3,-2,5.7*,0
O=C(NCCc1ccc(Cl)cc1)Nc1cccc(Cl)c1,1,-1,8.9*,3,-1,-1
Cc1c(NC(=O)COC(=O)c2cccn2C)c(=O)n(-c2ccccc2)n1C,1,-1,x,0,4.4*,1
Cc1cccc(NC(=O)c2cc(C)nc3ccccc23)c1,0,-1,x,1,1,-2
Cc1cccc(N2CCN(C(=O)c3cc4c(=O)n(C)c5ccccc5c4n3C)CC2)c1C,1,1.9*,-2,-2,-1,-2
CN(C)C(=O)c1c2c(nc3ccccc13)CCCC2,1,-1,-3,-2,1,1
O=C(Oc1cccc2ccccc12)c1ccco1,0,-1,-1,-2,0,6.0*
Cc1ccc(C)c(N(C)C(=O)COc2cc(=O)n(C)c3ccccc23)c1,1,-1,3,-3,4.8*,-2
CC(C)[C@H](NC(=O)c1ccccc1)C(=O)NC1=NCCS1,1,-1,x,0,2,-2
COc1cc(N)c(Cl)cc1NC(=O)c1ccccc1,1,-1,0,3,1,0
Cc1ccc(-c2nnc(-c3cc(C)on3)o2)cc1,2,0,6,12*,4,3
O=C(Nc1cccc(F)c1)c1ccc2c(c1)OCCO2,2,1,x,13*,0,6.3*
Cn1c(=O)c2nc(NCc3ccccc3)sc2n(C)c1=O,-1,-1,x,-2,0,-1
COc1cccc(CNc2nc(NC(C)C)nc3ccsc23)c1,-3,-1,x,-6,x,-2
O=C(NCCCc1ccccc1)c1ccccc1,1,0,2,7,0,3
CCN1CCN(c2oc(COc3ccc(Cl)cc3)nc2C#N)CC1,0,-2,9.1*,-3,-2,-1
COc1ccc(C#CCN(C)/C(N)=N/C(=O)OCc2ccccc2)cc1,0,-2,x,3,x,3
Cc1ccc(C(CC(=O)c2ccco2)SCCO)cc1 (centres undefined),-1,-1,11*,1,-1,-1
O=C(NCCCn1cccn1)c1cc(COc2ccccc2)on1,3,0,x,8,4.2*,2
COc1ccc(NC(=O)CSc2nnc(C)s2)cc1S(=O)(=O)N1CCOCC1,0,-1,x,-1,0,0
SMILES,DAX1 inh-1,ssDAF12 agonist,Wee1 degr inh,hgDAF12 agonist,DAX1 inh-2,hcDAF-12 act
CCCCN(C)S(=O)(=O)c1cc2c(cc1Br)CCN2C(=O)C1CC1,-2,-2,x,-1,-2,-3
CC(CN1CCCCC1)OC(=O)c1ccc2c(c1)OCCO2 (centres undefined),1,0,x,7,0,4
COc1ccccc1N1Cc2ccc(OC)c(OC)c2C1=O,1,-1,x,-1,1,-2
COc1ccc(S(=O)(=O)NCC2CCCN(Cc3cccnc3)C2)cc1 (centres undefined),0,-2,-2,-3,4.3*,-1
CC(C)[C@H](NC(=O)c1ccc(Cl)c([N+](=O)[O-])c1)C(=O)NCc1ccc(F)cc1,0,-1,0,2,4.6*,1
COc1ccccc1NC(=O)COc1ccccc1,1,-1,-3,4,3,5
CCN(C(=O)CSC1=Nc2ccccc2C2CC=NN12)C1CCS(=O)(=O)C1 (centres undefined),1,1,2,3,1,5.8*
CC(C)S(=O)(=O)c1csc(C(=O)Nc2ccc(F)cc2)c1N,3,1.3*,0,9,2,4
Nc1nnc(-c2cccc(F)c2)s1,0,-2,-2,0,3,-1
COc1ccc(C(=O)CSc2nccn2C)cc1,1,0,x,12*,4,2
COC(=O)Nc1nnc(-c2ccc(OC)cc2)s1,1,0,-1,13*,3,1
CC1=C(C(=O)Nc2ccccn2)C(c2ccc(N(C)C)cc2)n2ncnc2N1 (centres undefined),2,0,3,11*,0,4
C=CCN1C(=O)c2ccc(C(=O)N3CCN(S(=O)(=O)c4ccc(C(C)C)cc4)CC3)cc2C1=O,0,0,x,-1,4.4*,-1
CN(Cc1c(F)cccc1Cl)C(=O)c1ccc(NC(=O)CC2SC(N3CCCC3)=NC2=O)cc1 (centres undefined),1,-1,x,0,0,0
O=[N+]([O-])c1ccc(/C=N/N2CCCCC2)cc1,1,0,x,6,4.4*,4
COc1ccc(OC)c2sc(N3CCCCC3)nc12,-1,-1,6,11*,1,0
O=C(Nc1ccc(-c2nc3ncccc3o2)cc1)c1ccc(Br)o1,-1,-1,-2,-1,-3,-2
c1ccc(NCCC2OCC3(CO2)COC(CCNc2ccccc2)OC3)cc1 (centres undefined),0,-1,x,3,-1,3
Cc1cccc2c1-c1sc(C(=O)Nc3cccnc3)cc1CO2,-1,0,x,3,0,2
